The values that follow come from PubChem BioAssay (EPA / NIEHS).

Activity calls are given as the source filed them. The calls were made as follows: active = hit-call score of the fitted dose curve at least 0.9, where 1 is the maximum; inactive = score below 0.9.

Read-out in the assay: growth arrest and DNA damage 45 (GADD45A), GADD45A (gene 1647)
The assay is described as follows: LTEA_HepaRG_GADD45A: Life Technologies and Expression Analysis (LTEA) Assay for growth arrest and DNA damage 45 (GADD45A) using HepaRG (AID 2283458). The settings on record: mRNA level, 48 h; actives raise or lower the signal. How it is done: LTEA_HepaRG is a cell based, multiplexed-readout assay that uses HepaRG, a human liver cell line, with measurements taken at 48 hours after chemical dosing on a 96-well plate.LTEA_HepaRG_GADD45A is one of 102 assay component(s) measured in the LTEA HepaRG cell culture assay. It is a marker of Oxidative Stress.Data from the assay component LTEA_HepaRG_GADD45A was analyzed into 1 endpoint. This assay endpoint, LTEA_HepaRG_GADD45A, was analyzed with bidirectional fitting relative to DMSO as the negative control and baseline of activity. Using a type of inducible reporter, measures of mRNA induction for gain or loss-of-signal activity can be used to understand regulation of transcription factor activity. To generalize the intended target to other relatable targets, this assay endpoint is annotated to the cell cycle intended target family, where the subfamily is Oxidative Stress.
A total of 1060 chemcials from the ToxCast library were tested in eight-point concentration-response experiments. Cell culture and cytotoxicity assays were conducted at Thermo Fisher Scientific's Custom Services facility (Madison, WI). A single lot of human HepaRG cells (Thermo Fisher Scientific, Frederick, MD) was used for the cell culture experiments. 96-well format collagen type I coated plates of human HepaRG cells were prepared using established methods. Briefly, cryopreserved HepaRG cells were thawed, plated at a density of approximately 100,000 cells/well in HepaRG Thaw, Plate, and General Purpose media (HPRG770, Thermo Fisher Scientific), and incubated for 48 hours. 0.5% DMSO was selected as vehicle control to balance the requisite need of DMSO in HepaRG cultures to maintain differentiation (for example, baseline metabolism, proportions of hepatocytes vs. cholangiocytes), while enabling further hepatic receptor pathway activation (for example, PXR and CAR) in response to chemical exposure. 48 hours after plating, the culture medium was replaced with HepaRG Serum-Free Incudtion Media. Cells were exposed to each test chemical in duplicate and maintained in CO2 incubators for another 48 hours. Chemical plates were thawed to room temperature and 200x concentrations of treatment groups were prepared. 8-point conentration-reponse curves were made with the highest exposure at 100 uM, followed by half-log dilutions, all in 0.5% DMSO. Each test plate contained variouse controls, induction positive controls (1mM phenobarbital), cytotoxicity positive controls ([…] aflatoxin B1), vehicle controls (0.5% DMSO), and total lysis controls (0.5% DMSO). Cell morphology images were taken using an Essen IncuCyte FLR automated microscope, with six 96-well plates imaged in about 24 minutes. Images were captured and exported and JPEG files. Spent culture media was transfered to black-well plates for the LDH assay, and remaining media was sorted at -80 C for later use. Cells were treated with RLT buffer and frozen until shipped for gene expression analysis. Total RNA was isolated from the cell suspension in 75 uL of Buffer RLT (Qiagen, Germantown, MD 20874) by Quintiles/Expression Analysis (Durham, NC) using a custom isolation procedure. Total RNA from each plate well was transferred to a preamplification plate. Fluidigm's 96.96 Dynamic ArrayTM (Fluidigm, Amsterdam, the Netherlands) technology was used for gene expression analyses by quantitative reverse transcription polymerase chain reaction (qRT-PCR, performed by Quintiles/Expression Analysis, Durham, NC)89. Standard TaqManTM Assays (Applied Biosystems/ThermoFisher Scientific, Foster City, CA) were used to assess the expression of 93 genes selected based on their selectivity and sensitivity to important hepatic receptors known to be modulated by environmental chemicals; importance in human hepatocyte functionality; and hepatotoxicity. […]
Turning to `O=C(N[C@H]1CN2CCC1CC2)c1ccc2c(c1)OCCO2`, the outcome was inactive.

Regarding `O=C(O)C1(c2ccc3c(c2)OC[C@H](Cc2ccc(-c4ccccc4)cc2)[C@H]3O)CCCC1`, the result was inactive.

With `Clc1cccc(Cl)c1`, the result was inactive.

Regarding `CC(C)O.CC(C)O.OCCN(CCO)CCO.OCCN(CCO)CCO.[Ti]`, the result was inactive.

Take `CCCCCCCCCCCCc1cccc(S(=O)(=O)O)c1`: the outcome was inactive.

For the compound `OCCN(CCO)CCO`, the compound was classed as inactive.

With `CC(C)(C)c1ccccc1O`, the outcome was inactive.

`CN(C)C(=S)S`: the call was inactive.

Regarding `N#Cc1cccnc1`, the result was inactive.

Take `COc1ccccc1N`: the compound was classed as inactive.

`Clc1cccc(Cl)c1Cl`: the result was inactive.

For `Oc1cc(Cl)c(Cl)cc1Cl`, the outcome was inactive.

On to `Cc1cc(C)cc(C)c1`, for which the call was inactive.

With `Oc1c(Cl)cc(Cl)cc1Cl`, the call was inactive.
